In the supplement of paper PMC6555819:

test system: VDR:RXRa (NR concentration 270 nM, RXRa partner concentration 90 nM); test: PBM binding z-score (relative to random genomic background probes); higher = stronger binding; sequences stand for … in GC…GCGATTGACAGCGTAGAATGAAGG
Experimental: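 Protein-binding microarray (Agilent 4x180K custom design, double-stranded 60-nt probes: 5' GC cap, 34-nt variable region, 24-nt constant primer region; full probe sequence given). Purified or IVT nuclear receptor:RXRα heterodimers (3:1 NR:RXRα, mostly 270:90 nM) or homodimers were incubated for 1 h in PBS with 2% milk and no ligand, then detected with Alexa488 antibodies. Fluorescence from o1-orientation probes (~5 replicates averaged) was converted to z-scores against 500 random hg19 background probes. Variable regions are seed direct-repeat (DR0–DR5) sites, all their single-nucleotide variants and half-site ablations.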

Sequence	PBM binding z-score
TGAATGAGGTTCTAAGATCAGGGAACGTTGCAAA	-0.428
CAAACTAGGTCACGACAGGTCAAAGTCGAATGAC	6.07
GCGACTGGGGCAAAGCAGGTAACCATAAGGTTGG	-0.313
GCTAGTTGGTCAGTAAAGGGTCACACACCGGTCG	3.09
CATCCAAGGTCAGCAGGTCAGTGAAAGCGACGTG	4.18
CCAGACAGGTGAAAGGGAACTCAGTCTGGTACGC	-0.152
CCTAGTTGTTCAAGGTCACACACGCTATAGGTAC	4.49
AGAACGAGGGCACGCTGAGTTTATAGCAGAGTAG	3.94
GTAACGAGGGCAAGTTGATAGCAGAGTTTGATGG	1.09
CCAGCTAGGTCATGGTCAGCTAATCTACAGTATG	1.6
CGTCAAGGTTCAACTAAGGTAACGTAAAGCACGC	3.94
GATACAGGGTCAAGGCCAGATTACGCGTATTGAT	4.45
CCTAGTTGGTCACGGTCACACACGCTATAGGTAC	1.12
TTACCAAGGGGAAGGTCGTTGATCCCTCTGTAGA	0.561
GCTGCTAGGTCTACTGATGGTCAGCTAAAGCTCG	-0.746
TGTCAAAGTTCAAAGATAACGTAAGTATCCACAC	4.23
TCGAGTAGGTTAGGGTCATTCAGAATGGCGTCGA	4.32
GCGGCTGGGGCAAAGCAGGTTACCATAAGGTTGG	0.192
CGTCCATGGTCAAGGTCAGTGAAAGAGACTCGAA	1.51
AGAATGAGGTTATACGTTGATCAGGGAAGAAAGT	1.39

Sequence	PBM binding z-score
CGCCCAAGGTCAATGCTAGGTCAGTGAAAGCATT	4.59
CCAATTAGTTGACCATAAGGGCAACCGAAGCTCG	0.678
TTACCAAGGAGAGCTGAGGTCGTTGATCCAACTC	1.15
CCGATTGGGGCAAGGTTACCATAACGCACAGCCA	0.0829
CGAACTAGGTCATCCAGGACAGTCAATACATTGA	4.83
CGTCCAAGGTCATAGGAGGTCGGTGAAGACAGAT	5.71
CCGACTGGGGCAAGGATACCATAACGCACAGCCA	-0.596
CGAACGCGGGCATGAGTTGATAGCAAATGCCGAT	-0.376
TTACCAAGGTGGGCTGAGGTCGTTGATCCAACTC	2.6
CGTCCAAGGTCAATGTCAGTGAAAGAGACTCGAA	3.45
CCTATTGGGCCAAAAAGGTCATTGATGCCGATAA	5.02
GCTGCTAGGTCAACTGATTGTCAGCTAAAGCTCG	1.14
CCTAGCAGGCCAGGGTCACTCACGCATTTCGCTT	2.3
ATAGCAAGGTGATCGTGAGGTCGTTGATACTAAC	2.94
CGTCCAAGGTCACTGCTAGGTCAGTGAAAGCATT	5.09
TTACCAAAGTGAGCTGAGGTCGTTGATCCAACTC	1.84
TCTATTAGTTGATTAGGGGAACCGAAACAGCGGA	0.739
CAAACTAGGTCCAGGTCAAAGTCGGTTTGTGCCA	3.06
CGAACTAGGCCATTGACAGGACAGTGAATAGTAA	-0.259
CCTAGCAAGCCAATCTGGGTCACTCAAGGCTTGA	0.396
